Values joined by “and” are separate entries in the source; they are usually repeats but may differ in a detail not shown here. Equal entries are not always repeated. A number with no mark means an inactive call. Records with an inconclusive call do not appear. Active and inactive are the calls of the source. Unless noted, the call rests on the fitted dose curve; in most records, active means well fitted curve in the direction sought with a large enough effect in the repeat runs; inconclusive means weak or mixed curves; inactive means no such curve, though single readings can be large; an effect the other way counts as inactive or inconclusive.

Assay [1] can be described thus: qHTS assay to test for compound auto fluorescence at 535 nm (green) in HEK293 cells (AID 720680).
Assay [2] in a line: qHTS assay to test for compound auto fluorescence at 460 nm (blue) in HEK293 cell free culture (AID 720681). The gist of the method:
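Compounds were added to cell-free DMEM with 10% FBS and fluorescence read directly. The blue channel used 405 nm excitation and 460 nm emission, with triamterene as the reference fluorophore.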

Assay [3] in a line: qHTS assay to test for compound auto fluorescence at 535 nm (green) in HEK293 cell free culture (AID 720682). The gist of the method:
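DMEM + 10% FBS, cell-free; cpd or DMSO pinned in; Ex485/Em535 read; output as fluorescein-equivalent signal.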
On the technique in general: Quantitative high-throughput screening tests each substance at several concentrations.

A short description of assay [4]: qHTS assay to test for compound auto fluorescence at 590 nm (red) in HEK293 cell free culture (AID 720683). In outline:
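Cell-free wells of DMEM with 10% FBS received compound, and intrinsic fluorescence was read at excitation/emission 540/590 nm. Values expressed as equivalence to Rose Bengal sodium.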

Assay [5] is described as follows: qHTS assay to test for compound auto fluorescence at 460 nm (blue) in HepG2 cell free culture (AID 720685). In outline:
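Compound (23 nL) or DMSO pinned into cell-free MEM with 10% FBS; blue fluorescence read at 405/460 nm excitation/emission, expressed as auto-fluorescence equivalency to triamterene.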

Assay [6] is described as follows: qHTS assay to test for compound auto fluorescence at 535 nm (green) in HepG2 cell free culture (AID 720686).
Assay [7] can be described thus: qHTS assay to test for compound auto fluorescence at 460 nm (blue) in HepG2 cells (AID 720687). In outline: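 HepG2 cells in MEM with 10% FBS, attached overnight at 37 C, were exposed to compound or DMSO for 1 hr at 37 C, 5% CO2. Blue fluorescence was read at 405/460 nm, with triamterene as reference fluorophore.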
For assay [8], the target named is Glucocorticoid receptor (Homo sapiens) (UniProt P04150). The assay is described as follows: qHTS assay to identify small molecule agonists of the glucocorticoid receptor (GR) signaling pathway (AID 720691; active means well fitted activation curve with a large enough effect in the signal ratio in the repeat runs, not every such curve was filed as active; the % refers to the signal ratio). In outline: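 Agonist mode in a HeLa line carrying a GRE-controlled beta-lactamase reporter. Compounds act for 18 h at 37 C before a 2 h room-temperature FRET substrate step and fluorescence reading.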
Glucocorticoid receptor (Homo sapiens), sequence (P04150 whole entry, looked up): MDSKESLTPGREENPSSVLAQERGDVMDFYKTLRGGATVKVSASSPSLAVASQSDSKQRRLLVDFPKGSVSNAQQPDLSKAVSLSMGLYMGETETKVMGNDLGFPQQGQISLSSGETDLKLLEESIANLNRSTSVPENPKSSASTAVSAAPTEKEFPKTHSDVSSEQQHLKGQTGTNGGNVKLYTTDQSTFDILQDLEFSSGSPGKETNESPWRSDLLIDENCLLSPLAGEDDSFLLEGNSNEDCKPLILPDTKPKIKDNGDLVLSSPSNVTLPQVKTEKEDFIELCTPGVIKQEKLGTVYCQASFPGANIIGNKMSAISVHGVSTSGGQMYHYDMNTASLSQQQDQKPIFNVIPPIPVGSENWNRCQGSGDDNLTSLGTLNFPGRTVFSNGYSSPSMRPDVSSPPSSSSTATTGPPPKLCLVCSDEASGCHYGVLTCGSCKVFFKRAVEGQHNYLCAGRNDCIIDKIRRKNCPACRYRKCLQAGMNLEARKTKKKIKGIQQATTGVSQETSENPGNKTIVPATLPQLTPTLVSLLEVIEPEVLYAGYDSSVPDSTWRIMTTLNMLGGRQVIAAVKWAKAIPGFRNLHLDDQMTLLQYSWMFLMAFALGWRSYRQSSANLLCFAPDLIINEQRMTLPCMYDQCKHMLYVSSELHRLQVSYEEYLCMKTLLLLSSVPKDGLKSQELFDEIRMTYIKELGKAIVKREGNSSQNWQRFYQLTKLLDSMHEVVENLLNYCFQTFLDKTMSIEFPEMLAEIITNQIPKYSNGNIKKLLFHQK

Assay [9] shares this target. Nature of the assay: qHTS assay to identify small molecule antagonists of the glucocorticoid receptor (GR) signaling pathway (AID 720692; active means well fitted inhibition curve with a large enough effect in the signal ratio in the repeat runs, not every such curve was filed as active; the % refers to the signal ratio; further: potency means the concentration at half of the fitted maximal effect). In outline: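 Cells plated, rested 4 h at 37 C/5% CO2; compounds in DMSO pin-transferred; dexamethasone added to 5 nM final; 18 h at 37 C; B/G FRET substrate added, 2 h room temperature; fluorescence measured.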
Assay [10] can be described thus: qHTS assay to identify small molecule antagonists of the glucocorticoid receptor (GR) signaling pathway - cell viability counter screen (AID 720693). Further: nearly all actives have a fitted effect of over 55% in size.
Assay [11] can be described thus: qHTS assay for identifying genotoxic compounds that show differential cytotoxicity against isogenic chicken DT40 cell lines with known DNA damage response pathways - wild type cell line (AID 743012). Further: nearly all actives have a fitted effect of over 60% in size. The gist of the method:
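Cells (DT40 wild type, 300/well) are treated with DMSO-dissolved compounds after a ~0.5 h pre-incubation and kept 40 h at 37 C/5% CO2. Viability is then measured by CellTiter-Glo luminescence following 30 min at room temperature.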

The nature of assay [12]: qHTS assay for identifying genotoxic compounds that show differential cytotoxicity against isogenic chicken DT40 cell lines with known DNA damage response pathways - Rev3 mutant cell line (AID 743014). Further: nearly all actives have a fitted effect of over 55% in size. Further: potency means the concentration at half of the fitted maximal effect.
The nature of assay [13]: qHTS assay for identifying genotoxic compounds that show differential cytotoxicity against isogenic chicken DT40 cell lines with known DNA damage response pathways - Rad54/Ku70 mutant cell line (AID 743015). Further: nearly all actives have a fitted effect of over 60% in size. Further: potency means the concentration at half of the fitted maximal effect.
A short description of assay [14]: qHTS assay to identify small molecule antagonists of the androgen receptor (AR) signaling pathway - cell viability counter screen (AID 743033; further: nearly all actives have a fitted effect of over 45% in size).
Assay [15] in a line: qHTS assay to identify small molecule antagonists of the androgen receptor (AR) signaling pathway using the MDA cell line - cell viability counter screen (AID 743041; further: nearly all actives have a fitted effect of over 45% in size). The gist of the method:
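MDA-kb2 AR-luc cells (MMTV-luciferase, AR/GR responsive) treated with compounds plus R1881 agonist for 16 h at 37C. CellTiter-Fluor added at 15.5 h; fluorescence read after 30 min in the same wells.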

A short description of assay [16]: qHTS assay to test for compound auto fluorescence at 590 nm (red) in HepG2 cell free culture (AID 720684). In outline: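 Compound was pinned into wells holding MEM with 10% FBS and no cells, and red fluorescence was read at Ex/Em 540/590 nm. Signal is expressed as auto fluorescence equivalency relative to Rose Bengal sodium.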
For assay [17], the target named is Androgen receptor (Homo sapiens) (UniProt P10275). The assay is described as follows: qHTS assay to identify small molecule agonists of the androgen receptor (AR) signaling pathway using the MDA cell line (AID 743040; further: nearly all actives have a fitted effect of over 20% in size). The gist of the method:
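MDA-kb2 breast carcinoma cells carrying MMTV-luciferase (responsive to AR and GR), plated 5 h then treated 16 h with compounds at 37C, 0% CO2. Read-out was ONE-Glo luminescence after 30 min at room temperature.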

The target is the same in assay [18]. Nature of the assay: qHTS assay to identify small molecule antagonists of the androgen receptor (AR) signaling pathway using the MDA cell line (AID 743042; further: nearly all actives have a fitted effect of over 55% in size). The gist of the method: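 MDA-kb2 breast carcinoma cells carrying MMTV-luciferase (AR/GR responsive) were co-treated with compounds and the agonist R1881 for 16 h at 37C. Inhibition read as ONE-Glo luminescence; CellTiter-Fluor fluorescence measured in parallel for cytotoxicity.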

Androgen receptor (Homo sapiens), sequence (P10275 whole entry, looked up): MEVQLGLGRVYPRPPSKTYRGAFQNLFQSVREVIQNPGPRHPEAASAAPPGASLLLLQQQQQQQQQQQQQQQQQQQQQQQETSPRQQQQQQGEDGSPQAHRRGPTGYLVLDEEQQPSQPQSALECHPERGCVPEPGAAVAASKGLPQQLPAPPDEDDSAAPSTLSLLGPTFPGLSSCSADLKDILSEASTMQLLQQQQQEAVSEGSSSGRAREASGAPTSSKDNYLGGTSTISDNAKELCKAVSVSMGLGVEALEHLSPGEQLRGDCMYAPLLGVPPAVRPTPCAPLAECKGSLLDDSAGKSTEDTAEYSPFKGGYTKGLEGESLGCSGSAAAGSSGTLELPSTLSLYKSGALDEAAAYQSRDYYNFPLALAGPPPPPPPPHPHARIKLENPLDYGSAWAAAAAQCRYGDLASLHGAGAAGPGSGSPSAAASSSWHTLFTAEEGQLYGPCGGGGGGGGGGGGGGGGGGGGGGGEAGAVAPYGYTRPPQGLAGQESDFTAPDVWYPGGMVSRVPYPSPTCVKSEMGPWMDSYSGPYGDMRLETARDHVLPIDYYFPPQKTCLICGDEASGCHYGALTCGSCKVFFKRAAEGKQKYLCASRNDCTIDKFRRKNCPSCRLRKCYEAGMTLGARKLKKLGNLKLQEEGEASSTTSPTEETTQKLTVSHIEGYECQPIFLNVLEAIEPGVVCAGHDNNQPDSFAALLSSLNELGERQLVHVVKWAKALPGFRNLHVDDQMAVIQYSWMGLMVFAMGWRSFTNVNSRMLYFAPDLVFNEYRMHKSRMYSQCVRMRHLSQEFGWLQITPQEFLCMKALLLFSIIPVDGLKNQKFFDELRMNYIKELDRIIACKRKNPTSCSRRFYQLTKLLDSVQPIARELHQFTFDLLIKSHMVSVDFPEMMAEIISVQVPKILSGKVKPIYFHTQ

As to `OCCc1ccccn1`, the result in assay [1], in assay [2], in assay [3], in assay [4], in assay [5] and in assay [6] was inactive. Also, the outcome in assay [7], in assay [10] and in assay [14] was inactive. The Potency result in assay [8], in assay [9], in assay [11], in [12], in assay [13] and in [15] was “inactive” each time.

For the compound `CC1OC1C1CCC2(C)OC2C1` (stereo unspecified), the compound was classed as inactive in assay [1], in [2], in assay [3], in assay [4], in assay [5] and in assay [6]. Besides, the call in [7] and in assay [14] was inactive. Further, the Potency result in assay [8], in assay [9], in assay [11], in [12], in assay [13] and in assay [15] was “inactive” throughout.

Turning to `CCN[C@@H]1C[C@H](N)[C@@H](OC2OC(CN)=CCC2N)[C@H](O)[C@H]1O[C@H]1OC[C@](C)(O)[C@H](NC)[C@H]1O` (stereo partly specified), the result in assay [1], in assay [2], in assay [3], in assay [4], in assay [5] and in assay [6] was inactive. For the same compound, the compound was called inactive in assay [7], in assay [10] and in [14]. For the same compound, the Potency entry in [11], in assay [13] and in [15] was “inactive” throughout.

For `CC(C)(CCC(=O)O)C(=O)O`, the outcome in [1], in [2], in assay [4], in assay [16], in assay [5] and in assay [6] was inactive. Also, the compound was called inactive in [7], in assay [10] and in assay [14]. The Potency result in assay [8], in [9], in [11], in assay [12], in assay [13] and in [15] was “inactive” in each case.

In the case of `COc1ccnc(CS(=O)c2nc3cc(OC(F)F)ccc3[nH]2)c1OC` (stereo unspecified), the result in [1], in assay [2], in assay [3], in assay [4], in [5] and in assay [6] was inactive. Further, the call in assay [7] and in assay [14] was inactive. Further, the Potency entry in [8], in [9], in assay [11], in assay [12], in [13] and in assay [15] was “inactive” in each case.

On to `CCN[C@H]1C[C@H](C)S(=O)(=O)c2sc(S(N)(=O)=O)cc21`, for which the outcome in assay [1], in assay [2], in [3], in [4], in assay [5] and in assay [6] was inactive. Also, the compound was classed as inactive in assay [7], in assay [10] and in assay [14]. Moreover, the Potency result in assay [8], in assay [9], in assay [11], in assay [12], in assay [13] and in [15] was “inactive” throughout.

Take `CC(=O)O[C@@]12CO[C@@H]1C[C@H](O)[C@@]1(C)C(=O)[C@H](O)C3=C(C)[C@@H](OC(=O)[C@H](O)[C@@H](NC(=O)OC(C)(C)C)c4ccccc4)C[C@@](O)([C@@H](OC(=O)c4ccccc4)[C@H]21)C3(C)C`: the result in [1], in [2], in [3], in assay [4], in assay [5] and in [6] was inactive. The call in assay [7], in assay [10], in assay [14] and in [18] was inactive. The Potency result in [8], in [17] and in assay [15] was “inactive” throughout. Moreover, the Potency in [9] was 10.7 µM (active); in [12], 1.7 nM (active) and 1.9 nM (active); in assay [13], 0.0027 µM (active).

On to `[O-][n+]1cccc(CO)c1`, for which the compound was called inactive in assay [1], in assay [2], in [4], in assay [16], in assay [5] and in assay [6]. Besides, the call in assay [7], in assay [10] and in assay [14] was inactive. Further, the Potency result in assay [8], in assay [9], in [11], in assay [12], in [13] and in [15] was “inactive” throughout.

Source of the values: PubChem BioAssay (Tox21).
